Assay results from PubChem BioAssay AID488969 (Vanderbilt High Throughput Screening Facility, 2010).
The full ranking holds about 110,000 compounds; the median of “z-score” is about -0.1, and the highest 2% start at about 2. Many of the other results were omitted from the sample, so the highest values are more common in it than they were. Calls of active or inactive are those of the source.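 The calls were made as follows: active = z-score in the third read window above 3 or below -3; inactive = the rest.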

target: Metabotropic glutamate receptor 8 (Rattus norvegicus) (UniProt P70579); experiment: mGluR8 Gi/Go-coupled signaling modulation – cell-based, rat, thallium flux, HTS, primary screen (AID 488969); details: HEK293 rat mGluR8, GIRK (G protein-gated inwardly rectifying potassium channel) thallium flux, FluoZin2; at 10 µM; stronger effect = higher value; submaximal glutamate (EC20) added with thallium
Sequence (P70579 whole entry, looked up): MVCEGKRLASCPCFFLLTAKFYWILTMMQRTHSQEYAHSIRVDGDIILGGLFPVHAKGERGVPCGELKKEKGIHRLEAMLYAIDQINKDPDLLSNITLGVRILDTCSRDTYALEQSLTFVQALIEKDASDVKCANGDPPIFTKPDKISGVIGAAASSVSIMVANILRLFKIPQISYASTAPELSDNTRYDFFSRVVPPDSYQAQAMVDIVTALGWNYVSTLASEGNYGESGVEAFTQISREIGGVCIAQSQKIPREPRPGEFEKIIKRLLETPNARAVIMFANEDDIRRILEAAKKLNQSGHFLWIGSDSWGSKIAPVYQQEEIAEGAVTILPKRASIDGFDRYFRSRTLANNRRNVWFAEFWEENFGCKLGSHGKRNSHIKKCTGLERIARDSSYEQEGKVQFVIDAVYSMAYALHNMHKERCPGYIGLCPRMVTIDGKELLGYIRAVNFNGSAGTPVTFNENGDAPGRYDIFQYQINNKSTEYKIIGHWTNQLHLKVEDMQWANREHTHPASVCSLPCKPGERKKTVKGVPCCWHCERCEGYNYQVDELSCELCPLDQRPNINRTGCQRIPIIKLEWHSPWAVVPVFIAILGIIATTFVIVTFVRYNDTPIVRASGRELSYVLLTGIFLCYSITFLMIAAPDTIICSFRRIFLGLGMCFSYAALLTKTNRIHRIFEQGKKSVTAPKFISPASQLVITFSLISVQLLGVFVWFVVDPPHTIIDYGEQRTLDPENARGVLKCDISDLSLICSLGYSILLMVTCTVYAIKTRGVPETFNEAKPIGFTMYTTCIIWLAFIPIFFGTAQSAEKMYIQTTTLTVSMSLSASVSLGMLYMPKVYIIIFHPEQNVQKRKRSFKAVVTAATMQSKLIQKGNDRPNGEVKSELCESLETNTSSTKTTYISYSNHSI

Row | SMILES | z-score
1 | CCN(CC)C(=O)c1sc(NC(=O)c2ccc(C)c([N+](=O)[O-])c2)c(C#N)c1C | 0.0677
2 | CCOC(=O)c1c(NC(=O)C2C3C=CC(CC3)C2C(=O)O)sc(C)c1C (configuration not stated) | 0.959
3 | CC(=O)/C(=N\Nc1ccccc1Cl)Sc1cccc2cccnc12 | 0.299
4 | CCOC(=O)c1ccccc1Nc1cn(C(C)=O)c2ccccc12 | 2.73
5 | CCC(=O)Nc1nc2ccc3nc(C)sc3c2s1 | 3.6 (active)
6 | CC(C)(C)c1ccccc1OCCCCN1CCCC1 | 2.06
7 | Cc1ccc2cc3cc(C(=O)N4CCN(Cc5ccccc5)CC4)sc3nc2c1 | 0.586
8 | Cc1ccc(NC(=S)c2nc3ccccc3[nH]2)cc1 | -1.02
9 | CC1CC(C)CN(C(=O)c2cc(-c3ccccn3)nc3ccccc23)C1 (configuration not stated) | -1.27
10 | COc1ccccc1NC(=O)CSc1ccc2nnc(-c3cccnc3)n2n1 | -0.277
11 | O=C(CSC1=NS(=O)(=O)c2ccccc21)Nc1ccccc1 | -0.326
12 | CCOC(=O)N1CCN(c2c(F)cc3[nH]c(=S)[nH]c3c2Br)CC1 | 6.26 (active)
13 | COc1ccc(OC)c(CN(CCCN2CCOCC2)S(=O)(=O)c2ccc(NC(C)=O)cc2)c1 | -0.129
14 | CC1CN(C(=O)/C=C/c2cccc([N+](=O)[O-])c2)CC(C)O1 (configuration not stated) | -0.164
15 | Cc1ccc([N+](=O)[O-])cc1NC(=S)NC(=O)c1ccco1 | 7.69 (active)
16 | Cc1cc(C)nc(NS(=O)(=O)c2ccc(NC(=O)CN3C(=O)c4ccccc4C3=O)cc2)n1 | 0.113
17 | COc1ccc(-c2cc(-n3c(C(F)(F)F)nc4ccccc43)n(CCC#N)n2)cc1 | -0.215
18 | CCC1(C)CC(c2nc(-c3ccc(OC)cc3)cs2)CCS1 (configuration not stated) | -0.645
19 | CCCCNC(=O)CSc1nc2cc(OC)c(OC)cc2c(=O)n1Cc1ccc(OC)cc1 | -0.298
20 | Cc1nn(-c2ccccc2)c(Cl)c1C(=O)OC(C)C(=O)Nc1ccc2c(c1)OCO2 (configuration not stated) | -0.936
21 | COc1ccc(NC(=S)NC(NC(=O)c2ccccc2Cl)C(Cl)(Cl)Cl)c([N+](=O)[O-])c1 (configuration not stated) | -0.469
22 | Cc1ccc(NC(=O)COC(=O)c2ccccc2Nc2ccccc2)cc1 | -0.179
23 | O=C(Nc1nccs1)C1C2/C=C\CCCCC21 (configuration not stated) | 0.175

Row | SMILES | z-score
24 | COc1cccc(-c2nnc(NC(=O)c3ccc(S(=O)(=O)N(CC(C)C)CC(C)C)cc3)o2)c1 | -0.14
25 | CCn1c(-c2cc3c(C(F)(F)F)nn(C)c3s2)n[nH]c1=S | 7 (active)
26 | Cc1cc2c(nn1)CCc1nonc1-2 | 0.0142
27 | CC(=O)O/N=C(/c1nonc1N)N1CCN(c2ccc([N+](=O)[O-])cc2Cl)CC1 | -0.222
28 | CC(=O)Nc1ccc(N2CCCCC2)c(C(=O)Nc2cccc(C)c2)c1 | -0.0504
29 | CCOC(=O)C1CCN(C(=O)C23CC4CC(CC(C4)C2)C3)CC1 | 0.212
30 | CCCc1nc(SCC(=O)c2ccccc2)c2c(=O)n(C)c(=O)n(C)c2n1 | 0.819
31 | O=C(CSc1ncn(-c2ccccc2)n1)NCc1ccccc1 | -0.242
32 | CSc1cccc(NC(=O)CN(c2ccccc2)S(=O)(=O)N(C)C)c1 | 3.6 (active)
33 | COc1cc(-c2nc3ccccc3c(=O)n2N)cc(OC)c1OC | -0.0215
34 | O=C(C[n+]1cc(-c2ccccc2)n2c1CCC2)OCc1ccccc1 | 5.17 (active)
35 | C=C(C)C1CC=C(C)/C(=N/NC(=O)COc2cccc(C)c2)C1 (configuration not stated) | 8.9 (active)
36 | O=C(O)CCC(=O)NC1CCCCC1NC(=O)CCC(=O)O (configuration not stated) | 2.2
37 | COc1ccc(/C=N/OCC(=O)N(Cc2ccc(OC)cc2)c2ccccc2C(=O)O)cc1 | -0.615
38 | Clc1ccc(C(c2ccccc2)N2CCNCC2)cc1 (configuration not stated) | 2.16
39 | Cc1cccc(N(C(=O)c2sc(C)nc2C)C(C(=O)NCc2ccco2)c2ccccc2)c1 (configuration not stated) | -1.18
40 | CN(C)/C=N/C(=S)Nc1ccc(Br)cc1F | 1.46
41 | Cc1ccc(-c2ccc(SCC(=O)c3ccccc3)nn2)cc1 | 0.138
42 | O=C(Nc1nnc(-c2cccs2)o1)c1ccco1 | -0.203
43 | COc1ccc(NC(=O)CSc2nnc(Cc3cccn3C)n2-c2ccc(C)cc2)cc1OC | 2.03
44 | O=C(CNc1ccccc1)N/N=C/c1ccc2c(c1)OCO2 | -0.247
45 | CCn1cc(C(=O)NC(=S)Nc2sc3c(c2C(=O)OC)CCCCCC3)cn1 | -0.247
46 | O=C(NC(=S)N1CCN(Cc2ccc3c(c2)OCO3)CC1)c1ccc(Cl)cc1 | 15.2 (active)

Row | SMILES | z-score
47 | CCc1cccc(CC)c1NC(=O)COC(=O)c1ccc2c(c1)S(=O)(=O)c1ccccc1C2=O | -0.326
48 | COc1ccc(-c2nnc(NC(=O)C(C)C)o2)cc1 | 2.14
49 | CCCN1C2=NS(=O)(=O)CCN2c2ccccc21 | 0.249
50 | Cc1noc(C)c1C(=O)N1CCN(CCc2ccccc2)CC1 | -0.189
51 | COC(=O)c1cc(OC)c(OC)cc1NC(=O)c1ccc(C)o1 | -0.653
52 | COc1cnc(-c2ccccc2)nc1Oc1cccc(C)c1C | -0.012
53 | O=C(NC(=S)NNC(=O)c1ccccc1O)c1ccco1 | 0.576
54 | O=c1[nH]cnc2cc(Cl)ccc12 | -0.0535
55 | Cc1ccc(OCC(O)Cn2c(=N)n(CCN3CCCCC3)c3ccccc32)cc1 (configuration not stated) | 4.9 (active)
56 | Cc1cccc(C(C)C)c1NC(=O)c1ccc(CN(c2ccccc2)S(=O)(=O)c2ccccc2)cc1 | -0.0858
57 | Cc1ccc(C(=O)NNC(=S)NC(=O)COc2ccccc2)cc1 | 6.25 (active)
58 | Cc1cc(C)n(-c2ccc(C(=O)OCC(=O)Nc3ccc(Cl)cc3[N+](=O)[O-])cc2)n1 | -0.362
59 | Cc1cc(NC(=O)CCC(=O)NNC(=O)c2ccc(C(C)(C)C)cc2)no1 | -0.141
60 | CC(C)(C)C(=O)NC1(C(F)(F)F)N=C2SCCN2C1=O (configuration not stated) | -0.137
61 | Cc1ccc(-n2nc3c(Cl)nnc(C)c3c2C)cc1 | 0.701
62 | CC(c1ccc(Cl)cc1)n1c(-c2ccc3ccccc3n2)n[nH]c1=S (configuration not stated) | 7.23 (active)
63 | CC(/C=N/NC(=O)c1c(Br)cnn1C)=C\c1ccccc1 | 3.16 (active)
64 | CON(C)c1nc(OCCNC(=O)COc2ccc(Cl)cc2C)nc(N(C)C)n1 | 0.98
65 | COc1ccc(OC(=O)c2cc3ccccc3o2)cc1 | 0.125
66 | CCS(=O)(=O)NC(C)C(c1cccs1)N1CCN(c2ccc(F)cc2)CC1 (configuration not stated) | 0.062
67 | CO/N=C/c1ccc(N2CCN(C(=O)c3cccc(C(F)(F)F)c3)CC2)c([N+](=O)[O-])c1 | -0.0941
68 | Cc1cc(C(=O)CSc2nnc(-c3ccccc3)n2C)c(C)n1C | -0.546
69 | Cc1cccc(N2CCN(C(=O)c3ccoc3C)CC2)c1C | -0.311

Row | SMILES | z-score
70 | CCOC(=O)c1ccc(Nc2ncnc3ccc(C)cc23)cc1 | -0.372
71 | COc1ccc(C(CC(=O)Nc2ccc(F)cc2)c2ccccc2)cc1 (configuration not stated) | 1.4
72 | O=C(OC(C(=O)NCC1CCCO1)c1ccc(F)cc1)c1cccs1 (configuration not stated) | -0.0339
73 | CCCCn1c(SCC(=O)Nc2ccc(OC)cc2)nc2ccc(N3CCOCC3)cc2c1=O | 4.35 (active)
74 | CCOc1ccc(N2C(=O)/C(=C/c3cccs3)N(CC(=O)OC)C2=S)cc1 | -0.17
75 | COc1nc(-c2ccccc2)ccc1-c1noc(-c2ccccc2)n1 | 0.293
76 | CCCCOc1cccc(C(=O)NC(=S)Nc2cccc(C(F)(F)F)c2)c1 | 1.84
77 | CCc1ccc2nc(NC(=O)CSCc3c(C)noc3C)sc2c1 | -0.0333
78 | COc1cc(NS(=O)(=O)c2cc(C)ccc2OC)c(OC)cc1Cl | 0.494
79 | CCOC(=O)N1CCN(C(=O)N2CCOCC2)CC1 | 0.275
80 | CCOC(=O)C1CCCN(C(=O)c2cn(CC(C)C)c(=O)c3cc(OC)c(OC)cc23)C1 (configuration not stated) | -0.759
81 | CCOC(=O)NC1(C(F)(F)F)NC(=O)N(C2CCCCC2)C1=O (configuration not stated) | 2.9
82 | Cc1ccc(-c2nn(CC(=O)Nc3ccc4c(c3)nc3n4CCOC3)c(=O)c3ccccc23)cc1 | -0.236
83 | O=[N+]([O-])c1ccc(/C=N/NC(=S)Nc2ccccc2C(F)(F)F)o1 | 1.06
84 | NNc1nc2c(F)cccc2s1 | 0.0402
85 | CC(C)C(C)(C#N)NC(=O)CSc1nnc(-c2ccncc2)n1Cc1ccccc1 (configuration not stated) | 0.023
86 | Cc1cccnc1NC(=S)NC(=O)/C=C/c1ccco1 | 0.37
87 | S=C(NCCc1ccccc1)N1CCN(Cc2ccccc2)CC1 | -0.499
88 | N#Cc1c(N)nc(SCc2ccccc2)c(C#N)c1-c1ccco1 | 11.4 (active)
89 | CC1CCC(NC(=O)Cn2c(=O)[nH]c3ccsc3c2=O)CC1 (configuration not stated) | -0.274
90 | COc1cc(CNC2CCCC2)cc(Cl)c1OCc1ccc(F)cc1 | -0.271
91 | COc1cc(OC)cc(C(=O)NCc2nc(-c3ccccc3)no2)c1 | -0.942
92 | CCC(Sc1n[nH]c(=O)[nH]c1=O)C(=O)OCc1ccccc1 (configuration not stated) | 0.193

Row | SMILES | z-score
93 | CC(=O)c1ccc(Oc2ccc(C(C)=O)cc2)cc1 | -0.0838
94 | O=C(O)C1CCN(C(=O)c2ccc(Cl)cc2)CC1 | 0.000989
95 | COc1cccc(CNCCc2c[nH]c3ccccc23)c1OCc1ccccc1 | 1.32
96 | CN(C)S(=O)(=O)c1ccc(C(=O)Nc2nnc(-c3ccc4c(c3)CCCC4)o2)cc1 | 5.8 (active)
97 | Cc1cc(=O)n2[nH]c(C)c(-c3ccccc3)c2n1 | -0.675
98 | FC(F)(F)c1cnc2c(c1)Nc1ccccc1S2 | 0.635
99 | Cc1ccsc1/C=C1/SC(N2CC(C)OC(C)C2)=NC1=O (configuration not stated) | -0.238
100 | Fc1ccc(NC(=S)N2CCCC2)cc1 | -0.0754
101 | C=CCn1c(=N)n(CC(O)COc2ccccc2OC)c2ccccc21 (configuration not stated) | 1.12
102 | Cn1c(=O)[nH]c(=O)c2c1nc(Br)n2CCCSc1nc2ccccc2o1 | -0.621
103 | Cc1ccc(OCC(=O)NC(=S)Nc2ccc(Br)c(C)n2)cc1 | 1.02
104 | Cc1nc(N2CCN(C)CC2)c2sc(=S)n(C)c2n1 | 0.624
105 | Cc1cc(C(=O)CSc2n[nH]c(N)n2)c(C)n1-c1cccc(F)c1 | -1.69
106 | Cc1cc(C)c2nc(NC(=O)C3CCCO3)sc2c1 (configuration not stated) | 0.217
107 | COc1ccc(CNC(=O)CSCc2ccccc2Cl)cc1 | 4.96 (active)
108 | O=C(Nc1nnc(-c2cccs2)o1)c1cccc(F)c1 | 4.44 (active)
109 | COc1cc(OC)cc(-c2nnc(SCC(=O)N3CCCC3)o2)c1 | -0.103
110 | Cc1ccc2c(c1)C(=O)CCN2 | 0.498
111 | CCN(CC)CCN1C(=O)c2oc3ccccc3c(=O)c2C1c1ccccc1 (configuration not stated) | 3.81 (active)
112 | C=CCn1c(SCC(=O)NCCC2=CCCCC2)nc2ccc(Cl)cc2c1=O | -0.151
